This note sets out measurements from PubChem BioAssay.

Broadly, the inhibition is the relative decrease from the control value, in per cent.

Structures are written as SMILES. Values without a mark were called inactive. The rule behind the calls is not given here.

In the test the target is Pantothenate synthetase (Mycobacterium tuberculosis (strain ATCC 25618 / H37Rv)) (UniProt P9WIL5). The test can be described thus: Coupled enzyme confirmation of inhibitors against recombinant Mtb PanC (AID 375).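 Note: 0% = full reaction with vehicle and 100% = no enzyme background.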 To be noted: coupled enzyme assay; at 10 µM, active compounds read high.
Chain of Pantothenate synthetase (Mycobacterium tuberculosis (strain ATCC 25618 / H37Rv)) (P9WIL5 whole entry, looked up): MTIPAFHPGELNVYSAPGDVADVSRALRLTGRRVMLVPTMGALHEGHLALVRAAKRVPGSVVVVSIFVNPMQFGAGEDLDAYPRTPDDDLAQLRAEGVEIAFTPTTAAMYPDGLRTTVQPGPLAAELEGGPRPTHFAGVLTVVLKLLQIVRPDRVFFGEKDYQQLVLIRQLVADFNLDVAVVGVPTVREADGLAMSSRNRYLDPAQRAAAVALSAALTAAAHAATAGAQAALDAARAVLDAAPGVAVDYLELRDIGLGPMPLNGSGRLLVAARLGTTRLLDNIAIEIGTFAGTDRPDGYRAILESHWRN
In the case of `Cn1c(NCc2cccc(Br)c2)nc2ccccc21`, the inhibition was 1%.

With `CCOC(=O)CSc1nnc(CCc2nc3ccccc3[nH]2)n1C`, the inhibition was 10%.

Regarding `CCOC(=O)N1CCN(c2cc(=O)n(-c3cccc(Br)c3)c(=O)[nH]2)CC1`, the inhibition is 0%.

As to `O=c1[nH]c(SCc2cc(=O)n3ccccc3n2)nc2c1CCC2`, the inhibition is 4%.

For `S=C(NCC1CCCO1)n1nnc2ccccc21` (stereo not drawn), the inhibition is 6%.

On to `CCOc1ccc(S(=O)(=O)N(C)C)cc1-c1nc2c(C(C)(C)C)nn(C)c2c(=O)[nH]1`, for which the inhibition was 0%.

For `O=C(c1ccc(Cl)cc1)C1CCN(C(=O)NC2CCCCC2)CC1`, the inhibition is 0%.

For `COc1ccc(Cn2c(CCCO)nc3ccccc32)cc1OC`, the inhibition is 0%.

For the molecule `COc1cc(NC(=O)Nc2cccc(C(C)=O)c2)cc(OC)c1OC`, the inhibition was 0%.

`CCOC(=O)c1ccc(COC(=O)CCc2nc3ccccc3[nH]c2=O)o1`: the inhibition was 0%.

In the case of `O=c1c2cc(Cl)ccc2[nH]c(=S)n1Cc1ccco1`, the inhibition was 8%.

For the molecule `O=S(=O)(Nc1cccc2ncccc12)c1cccs1`, the inhibition is 6%.

Turning to `CC(=O)N1CCc2cc(S(=O)(=O)NCCC(=O)NC3CCCc4ccccc43)ccc21` (stereo not drawn), the inhibition was 0%.

Take `CC(=O)NC(C)c1nc2ccccc2n1C(C)C` (stereo not drawn): the inhibition is 6%.

`COC(=O)c1ccc(Cl)c(NC(C)=O)c1`: the inhibition was 4%.

With `Cc1cc(C)c(C(=O)CSc2nnc(-c3ccccc3Br)o2)cc1C`, the inhibition is 2%.

Regarding `CC(=O)NC1=NC(=O)/C(=C/N2CCCCC2)S1`, the inhibition is 8%.

Regarding `COc1ccc(-n2c(Cc3cccn3C)nnc2SCC(=O)Nc2cccc(C)c2C)cc1`, the inhibition is 0%.
